Results filed as inconclusive are left out. Calls of active or inactive are those of the source. The call rests on the fitted dose curve.
Potency means the concentration at half of the fitted maximal effect.

The assay is described as follows: Primary qHTS to identify inhibitors of SARS-CoV-2 cell entry (AID 1645846). Further: nearly all actives have a fitted effect of over 45% in size. Conditions: SARS-CoV-2 pseudovirus cell entry assay, luminescence; activity change, negative = inhibition: at 57.1 µM (top of the series) unless noted. The text has this:
Assay Provider: Wei Zheng, Ph.D.
National Center for Advancing Translational Sciences, National Institute of Health, Rockville, MD.
SARS-CoV-2 spike protein, within the viral envelope, mediates viral attachment and infection of host cells. The SARS-CoV-2 spike protein specifically binds to the host receptor ACE2 (Angiotensin-converting enzyme 2). This interaction promotes endocytosis of the viral particle, additional events lead to viral-host cell membrane fusion and release of the viral contents, allowing viral replication.
While SARS-CoV-2 requires BSL-3 facilities for live virus work, pseudotyped partices (PP) that incorporate SARS-CoV-2 spike proteins without replication elements could facilitate studies on viral entry mechanisms in a BSL-2 setting. This PP cell entry assay could also enable screening of small molecule compound libraries in BSL-2 setting to identify inhibitors of SARS-CoV-2 cell entry.
PROTOCOL TABLE (format as described by Inglese J, Shamu CE and Guy RK. 2007)
SEQUENCE No. (e.g., 1, 2, 3, etc.); […] (e.g., Cells, Incubation, Reagent, etc.); VALUE and DESCRIPTION.
1. Cells. Seed 1500 HEK293-ACE2 cells (Expi293F with stable expression of human ACE2) in 2 uL/well media (DMEM, 10% FBS, 1x L-glutamine, 1x Pen/Strep, 1 ug/ml puromycin) in white 1536-well assay plates (Greiner #782073).
2. Incubation. Incubate at 37C with 5% CO2 overnight (~16 h).
3. Compounds. Dispense 23 nL/well compounds in DMSO via pin transfer.
4. Incubation. Incubate for 1 hr at 37C 5% CO2.
5. Reagent. Dispense 2 uL/well of SARS-CoV-2-S pseudotyped particles. [a] PPs are produced with murine leukemia virus pseudotyping. [b] SARS-CoV-2-S is Wuhan-Hu-1 sequence (BEI #NR-52420) with C-terminal 19 amino acid truncation.
6. Centrifuge. […]
7. Incubation. Incubate at for 48 hr at 37C 5% CO2
8. Centrifuge. Remove supernatant with gentle centrifugation using a Blue Washer (BlueCat Bio).
9. Reagent. Dispense 4 uL/well of Bright-Glo Luciferase detection reagent (Promega #E2620).
10. Incubation. Incubate for 5 min at room temperature.
11. Detection. Read luminescence signal (Viewlux plate reader, PerkinElmer). Data was normalized with wells containing SARS-CoV-2-S PP as 100%, and wells containing bald PP (no fusion protein) as 0%.
On to `Nc1ccc(/C=C/C(=O)NCc2cc3cc(-c4ccc(C(=O)N5CCC(F)(F)CC5)cc4)cc(-c4ccc(F)cc4)c3o2)cn1`, for which the activity change, negative = inhibition was -96.3%.

On to `Oc1ccc(Nc2nc(-c3ccc(Cl)cc3)cs2)cc1`, for which the Potency is 28.2 µM (active).

Consider `OC[C@H]1OC(O)C[C@@H](O)[C@@H]1O` (stereo not given in full), for which the activity change, negative = inhibition is -11.1%.

With `O=C(NCCCNC(=O)c1ccc[nH]c1=O)c1cc(-c2ccccc2)on1`, the Potency entry was “inactive”.

As for `CC(C)OC(=O)[C@H](C)N[P@](=O)(OC[C@H]1O[C@@H](n2ccc(=O)[nH]c2=O)[C@](C)(F)[C@@H]1O)Oc1ccccc1`, the activity change, negative = inhibition was -40%.

In the case of `Nc1ccn([C@@H]2C(F)=C(CO)[C@@H](O)[C@H]2O)c(=O)n1`, the activity change, negative = inhibition is -76.2%.

Consider `NCCC[C@H](NC(=O)[C@@H]1CCCN1C(=O)[C@@H]1CSSC[C@H](N)C(=O)N[C@@H](Cc2ccc(O)cc2)C(=O)N[C@@H](Cc2ccccc2)C(=O)N[C@@H](CCC(N)=O)C(=O)N[C@@H](CC(N)=O)C(=O)N1)C(=O)NCC(N)=O`, for which the activity change, negative = inhibition was -24.3%.

With `C[C@H]1[C@H](C)CC[C@]2(C(=O)O)CC[C@]3(C)C(=CC[C@@H]4[C@@]5(C)C[C@@H](O)[C@H](O)[C@@](C)(CO)[C@@H]5CC[C@]43C)[C@H]12`, the Potency result is “inactive”.

As for `Cc1cc(C)c(S(=O)(=O)N(CCc2cccc(Br)c2)Cc2ccc(-c3cccc(S(C)(=O)=O)c3)cc2)c(C)c1`, the activity change, negative = inhibition was -5.91%.

`Cc1nccn1CCC(C(N)=O)(c1ccccc1)c1ccccc1`: the activity change, negative = inhibition was -25.4%.

`CCOC(=O)[C@H](CCc1ccccc1)N[C@H](C)C(=O)N1C2CCCCC2C[C@H]1C(=O)O` (stereo not given in full): the activity change, negative = inhibition was -29.8%.

`C/C=C/C[C@@H](C)C(=O)[C@H]1C(=O)N[C@@H](C(C)C)C(=O)N(C)CC(=O)N(C)[C@@H](CC(C)C)C(=O)N[C@@H](C(C)C)C(=O)N(C)[C@@H](CC(C)C)C(=O)N[C@@H](C)C(=O)N[C@H](C)C(=O)N(C)[C@@H](CC(C)C)C(=O)N(C)[C@@H](CC(C)C)C(=O)N(C)[C@@H](C(C)C)C(=O)N1C`: the activity change, negative = inhibition is -14.4% [at 27.1 µM].

Take `[2H]N[C@@H](Cc1ccccc1)C(=O)N1CCC[C@H]1C(=O)N[C@@H](CCCNC(=N)N)C(=O)N1CCC[C@H]1C(=O)NCC(=O)NCC(=O)NCC(=O)NCC(=O)N[C@@H](CC(N)=O)C(=O)NCC(=O)N[C@@H](CC(=O)O)C(=O)N[C@@H](Cc1ccccc1)C(=O)N[C@@H](CCC(=O)O)C(=O)N[C@@H](CCC(=O)O)C(=O)N[C@H](C(=O)N1CCC[C@H]1C(=O)N[C@@H](CCC(=O)O)C(=O)N[C@@H](CCC(=O)O)C(=O)N[C@@H](Cc1ccc(O)cc1)C(=O)N[C@@H](CC(C)C)C(=O)O)[C@@H](C)CC`: the activity change, negative = inhibition was -18.8% [at 11.3 µM].

`N#C/C(=C(/N)Sc1ccc(N)cc1)c1ccccc1C(F)(F)F`: the activity change, negative = inhibition is -16.8%.

As for `CN1C(N)=N[C@](C)(c2cc(NC(=O)c3ccc(F)cn3)ccc2F)CS1(=O)=O`, the activity change, negative = inhibition was -0.893%.

For the compound `CC(C)(C)C[C@H]1N[C@@H](C(=O)NC2CCC(O)CC2)[C@H](c2cccc(Cl)c2F)[C@@]12C(=O)Nc1cc(Cl)ccc12` (stereo not given in full), the Potency was 28.2 µM (active).

As to `COC1(O[C@H]2CC[C@H]3[C@@H]4CC[C@H]5C[C@@H]6S[C@@H]6C[C@]5(C)[C@H]4CC[C@]23C)CCCC1`, the Potency entry is “inactive”.

As to `Cc1cccc(/C=N/Nc2cc(N3CCOCC3)nc(OCCc3ccccn3)n2)c1`, the activity change, negative = inhibition was -96.7%.

`CN1CC[C@@H](NC(=O)Nc2ccc(C#N)cc2)C[C@@H]1c1nc2ccccc2[nH]1`: the activity change, negative = inhibition is -7.47%.

Consider `Nc1nc2cc(-c3ccc4ncc(C(=O)N5CCOCC5)n4c3)ccc2o1`, for which the Potency result was “inactive”.

Take `C[C@@H]1N=C(N)NC(N(C)C)=N1`: the activity change, negative = inhibition was -14.7%.

Turning to `COc1ccc(-c2c(Cl)ncn2-c2ccc(S(N)(=O)=O)cc2)cc1F`, the activity change, negative = inhibition is -27%.

As for `C[C@@H]1C[C@H]2[C@@H]3C[C@H](F)C4=CC(=O)C=C[C@]4(C)[C@@]3(Cl)[C@@H](O)C[C@]2(C)[C@H]1C(=O)COC(=O)C(C)(C)C`, the activity change, negative = inhibition was 1.93%.

`CC1(C)S[C@@H]2[C@H](NC(=O)COc3ccccc3)C(=O)N2[C@H]1C(=O)O`: the activity change, negative = inhibition is -8.38%.

Turning to `COc1cc2[nH]c(C)c(CCN3CCN(c4ccccc4)CC3)c2cc1OC`, the activity change, negative = inhibition was -39.8%.

Regarding `COc1cc2c(cc1OCCCN1CCCC1)N=C(N)C21CCC1`, the activity change, negative = inhibition is -8.97%.

Regarding `CCc1cc(/C(C)=N/OCc2ccc(C3CCCCC3)c(C(F)(F)F)c2)ccc1CN1CC(C(=O)O)C1`, the Potency result is “inactive”.

Regarding `CC1(C)S[C@@H]2[C@H](NC(=O)C(C(=O)Oc3ccc4c(c3)CCC4)c3ccccc3)C(=O)N2[C@H]1C(=O)O` (stereo not given in full), the Potency result is “inactive”.

Turning to `CCOc1ccc(Cc2cc([C@@]34OC[C@@](CO)(O3)[C@@H](O)[C@H](O)[C@H]4O)ccc2Cl)cc1`, the activity change, negative = inhibition was -29.2%.

Consider `O=C(O)C(O)C(O)C(=O)O` (stereo not given), for which the activity change, negative = inhibition was -16.3%.

As to `C=CC(=O)Nc1cccc(C)c1Nc1ncc2cc(-c3c(Cl)c(OC)cc(OC)c3Cl)ccc2n1`, the activity change, negative = inhibition was -95%.

`CCCCC[C@H](O)/C=C/[C@@H]1[C@@H](C/C=C/CCCC(=O)O)[C@@H](O)C[C@H]1O`: the activity change, negative = inhibition was -6.41%.

Consider `Cc1cccc(C)c1NC(=O)C1CCCCN1C` (stereo not given), for which the activity change, negative = inhibition is -22.7%.

As for `Cc1cc(OCc2nnc(SC3CCCC3)n2-c2cccnc2)ccc1-c1ccc(S(C)(=O)=O)cc1`, the activity change, negative = inhibition is -22.4%.

As for `CC(=O)N1CCC(Nc2cc(C(=O)NC[C@H](O)CN3CCc4ccccc4C3)ncn2)CC1`, the Potency result was “inactive”.

Take `OCCn1cc(-c2ccc3c(c2)CC/C3=N\O)c(-c2ccncc2)n1`: the Potency entry is “inactive”.

With `Cc1ccc(S(=O)(=O)Nc2cc(C(F)(F)F)ccc2C(=O)Nc2nc(-c3ccccc3)cs2)cc1`, the Potency was 8.91 µM (active).

Consider `COc1cc(C)[nH]c(=O)c1CN1CCc2c(Cl)cc([C@H](OC)C3COC3)c(Cl)c2C1=O`, for which the Potency entry is “inactive”.

With `Nc1c(Br)cc(Br)cc1CNC1CCC(O)CC1` (stereo not given), the activity change, negative = inhibition is -18.6%.

In the case of `Clc1cc2c(NC3CCCC3)nnc(-c3ccncc3)c2cc1Cl`, the Potency result was “inactive”.

For the origin of these results see PubChem BioAssay (NCATS).
